Compounds with a hit are over-represented: about 5.2% of the library has one in this group of screens.
Tau fibril FP: inhibitors of human tau fibril formation | K18 P301L tau heparin fibrillization, Alexa594 FP, 6 h | Potency, µM (top dose mostly 57.7 µM), for inactives: at the top dose activity, negative = inhibition, most hits filed as inhibitors | 0.39% of 280,000 active | AID 1468; note: potency is the fitted concentration of half-maximal effect; nearly all actives have a fitted effect of over 55% in size
Target sequence (P10636 561-689 P618L limits assumed): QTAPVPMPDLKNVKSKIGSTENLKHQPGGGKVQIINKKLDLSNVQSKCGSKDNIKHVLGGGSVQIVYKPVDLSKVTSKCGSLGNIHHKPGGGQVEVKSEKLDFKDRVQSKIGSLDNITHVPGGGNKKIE
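Quantitative HTS format: compounds meet 15 uM recombinant K18 P301L tau and Alexa 594-tau tracer in 100 mM sodium acetate pH 7; 20 uM heparin triggers fibrillization at 37 C over 6 hr; FP gives the signal.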
Tau fibril ThT: tau fibrillization inhibition (ThT binding). 2.1% of 270,000 active. AID 1460. Potency, µM (titrated, usually from 57.4 µM), for the others: top-dose activity, negative = inhibition, hits mostly inhibitors. recombinant tau K18 P301L, heparin-induced fibrillization, ThT fluorescence; note: potency is the fitted concentration of half-maximal effect; nearly all actives have a fitted effect of over 55% in size
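Fibril formation assay: tau K18 P301L at 15 uM with trace Alexa 594 label, heparin inducer 20 uM, pH 7 sodium acetate buffer, 37 C for 6 hr; endpoint ThT signal.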
Sfp PPTase inh: Sfp phosphopantetheinyl transferase inhibition. Q9F4F7. AID 1490. Potency, µM, for the others: largest response in the series, negative = inhibition, usual class: inhibitors. Biochemical Sfp PPTase activity, qHTS. 3.5% of 310,000 active;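 note: the enzyme is Sfp with the accession as filed and its product quenches rhodamine fluorescence; potency is the fitted concentration of half-maximal effect; 0% = enzyme reaction without inhibitor and -100% = no enzyme wells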
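Buffer: 50 mM Hepes-Na pH 7.6, 10 mM MgCl2, 0.01% Nonidet P-40, 0.01% BSA. Enzyme 15 nM, pre-exposed to compound 15 min; substrates then added and fluorescence change tracked over 30 min.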
Coupling enz: coupling enzyme interference in Giardia aldolase counter-screen | coupling enzyme system counterscreen, AmpLite Red fluorescence | activity change, negative = inhibition, % at 58.2 µM, hits read low | 0.67% of 290,000 active; in the data active = activity change below about -30%
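Activity here indicates interference with the coupling reaction, not aldolase inhibition. Compounds at 57.5 uM final met coupling enzymes for 10 min at RT; substrate and AmpLite Red detection followed, with a 525/598 nm fluorescence read after 20 min.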
Tau fluor counter: counter-screen for tau fibril formation inhibitors; AID 1463; tau K18 P301L Alexa594 fluorescence, heparin fibrillization; 0.93% of 280,000 active; Potency, µM (series often up to 57.7 µM), for inactives: at the highest dose activity change, negative = decrease; note: potency is the fitted concentration of half-maximal effect; nearly all actives have a fitted effect of over 55% in size
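Human tau K18 P301L (15 uM unlabeled, 0.24 uM Alexa 594-labeled) in 100 mM sodium acetate pH 7 with 20 uM heparin, 6 hr at 37 C. ThT 30 uM added, 1 hr ambient; Alexa 594 FP and total fluorescence read at 555/632 nm.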
Starred values were filed as active, the others as inactive; [ ] = remark or other dose. Unless noted, calls come from the whole dose curve; as a rule, active = well fitted curve in the direction sought with a large enough effect; inconclusive = small, poorly fitted or top-dose-only effect, or another doubt; inactive = no such curve, though single readings can be large; an effect the other way counts as inactive or inconclusive. Unless noted, % is set by controls: 0 for no effect and ±100 for the full control effect.

Screening Cc1ccc(NC(=O)c2sc3nc(-c4ccncc4)ccc3c2N)cc1 returned Tau fibril FP -18%, Tau fibril ThT inconclusive and Tau fluor counter -20%.
Screening CCOc1cc(/C=C2/C(=O)N(c3ccccc3)N=C2C)ccc1OC(=O)c1ccco1 returned Tau fibril FP -6%, Tau fibril ThT inconclusive, Sfp PPTase inh inconclusive, Coupling enz -13 and Tau fluor counter inconclusive.
For O=C(CNc1ccc(Cl)cc1)c1ccc(Br)cc1 the results were Tau fibril FP 8%, Tau fibril ThT -15%, Sfp PPTase inh 7%, Coupling enz 1 and Tau fluor counter 2%.
`O=C(O)c1cccc(N2C(=O)/C(=C/c3ccc(SCc4ccc(Cl)cc4)o3)SC2=S)c1` gave Tau fibril FP inconclusive, Tau fibril ThT 16µM*, Sfp PPTase inh 40µM*, Coupling enz -7 and Tau fluor counter inconclusive.
For COC(=O)c1ccccc1NC(=O)c1sc(=S)n(C)c1N the results were Tau fibril FP 4%, Tau fibril ThT inconclusive, Sfp PPTase inh 25µM*, Coupling enz 1 and Tau fluor counter inconclusive.
COc1ccccc1N1CCN(C(=O)c2cccc(C(=O)N3CCN(c4ccccc4OC)CC3)c2)CC1 was read as Sfp PPTase inh 17% and Coupling enz 0.
For CC(=O)N1N=C(c2c(-c3ccccc3)c3cc(C)ccc3[nH]c2=O)CC1c1ccco1 (stereo not drawn) the results were Tau fibril FP -3%, Tau fibril ThT inconclusive, Sfp PPTase inh inconclusive, Coupling enz 0 and Tau fluor counter -12%.
For N#Cc1c(NC(=O)c2ccc(Br)o2)n(-c2ccccc2)c2nc3ccccc3nc12 the results were Tau fibril FP -14%, Tau fibril ThT 25µM*, Sfp PPTase inh -7%, Coupling enz -31* and Tau fluor counter -26%.
Screening CC[C@H](C)[C@H](NC(=O)[C@H](Cc1ccc(O)cc1)NC(=O)[C@@H]1CCCN1C(=O)[C@H](CCCN=C(N)N)NC(=O)[C@H](CCCN=C(N)N)NC(=O)[C@@H]1CCCN1C(=O)[C@H](CCCCN)NC(=O)[C@H](CC(N)=O)NC(=O)[C@H](CCC(N)=O)NC(=O)[C@H](Cc1ccc(O)cc1)NC(=O)[C@H](CC(C)C)NC(=O)[C@@H]1CCC(=O)N1)C(=O)N[C@@H](CC(C)C)C(=O)O returned Sfp PPTase inh 15% and Coupling enz -2.
For CCC(=O)NCCC(c1ccco1)c1ccccc1OC (stereo not drawn) the results were Tau fibril FP 5%, Tau fibril ThT 3%, Sfp PPTase inh 11µM*, Coupling enz -14 and Tau fluor counter 2%.
`Cc1ccc(-c2csc(NC(=O)c3cc([N+](=O)[O-])ccc3N3CCOCC3)n2)cc1` gave Tau fibril FP 4%, Tau fibril ThT -3%, Sfp PPTase inh -2%, Coupling enz -2 and Tau fluor counter -12%.
`COc1ccc(Nc2ncc(C(=O)N3CCN(c4ccc(OC)cc4)CC3)c3ccccc23)cc1` gave Tau fibril FP inconclusive, Tau fibril ThT inconclusive and Tau fluor counter 14µM*[quencher].
`COc1cc(CNc2ccc3c(c2)CCC3)cc(OC)c1O` gave Tau fibril FP 0%, Tau fibril ThT inconclusive, Sfp PPTase inh 40µM*, Coupling enz -4 and Tau fluor counter inconclusive.
Screening CCOc1ccc(-n2c(CCC(=O)O)ccc2-c2ccc(Br)cc2)cc1 returned Tau fibril FP 0%, Tau fibril ThT inconclusive and Tau fluor counter -15%.
CCOC(CNc1ncnc2sc(-c3ccccc3)cc12)OCC was read as Sfp PPTase inh -18% and Coupling enz -2.
Screening Cn1c2c(c(=O)n(C)c1=O)C(c1ccccc1Cl)C(C#N)=C(N)O2 (stereo not drawn) returned Tau fibril FP inconclusive, Sfp PPTase inh -15%, Coupling enz 5 and Tau fluor counter -22%.
O=[N+]([O-])c1ccc(O)c(/C=N/Nc2nc3ccccc3[nH]2)c1 was read as Tau fibril FP 5%, Tau fibril ThT 8.9µM*, Sfp PPTase inh 12%, Coupling enz 0 and Tau fluor counter inconclusive.
Oc1cccc2cnccc12 was read as Tau fibril FP -3%, Tau fibril ThT -8%, Sfp PPTase inh 2%, Coupling enz -9 and Tau fluor counter -9%.
Screening CCOC(=O)c1c(Nc2ccc(O)cc2)nnc(-c2ccccc2)c1-c1ccccc1 returned Tau fibril FP -6%, Tau fibril ThT -6% and Tau fluor counter -22%.
CCc1ccc(CCC(=O)Nc2sc(C)c(C)c2C(=O)OC)o1 was read as Tau fibril FP 0%, Tau fibril ThT inconclusive, Sfp PPTase inh 56µM*, Coupling enz 1 and Tau fluor counter -5%.
Screening COc1cc(Cl)c(C)cc1NC(=O)CC(c1ccc(F)cc1)N1Cc2ccccc2C1=O (stereo not drawn) returned Tau fibril FP 2%, Tau fibril ThT 6% and Tau fluor counter -12%.
O=C(CSc1ccccc1)NCc1ccco1 was read as Tau fibril FP -9%, Tau fibril ThT -4%, Sfp PPTase inh 15%, Coupling enz 1 and Tau fluor counter -1%.
CCOCc1cnc(C)nc1NCC(=O)c1c(C)[nH]c2ccc(OC)cc12 was read as Tau fibril FP -1%, Tau fibril ThT 2%, Sfp PPTase inh inconclusive, Coupling enz -49* and Tau fluor counter -8%.
Cc1ccc(SC(CC(=O)c2ccc(C)cc2)C(=O)O)cc1 (stereo not drawn) was read as Tau fibril FP -14%, Tau fibril ThT inconclusive, Sfp PPTase inh 11µM*, Coupling enz 15 and Tau fluor counter -9%.
`COCCNC(=O)CCCn1c(SCc2ccccc2C)nc2c(sc3ccccc32)c1=O` gave Tau fibril FP -1%, Tau fibril ThT 0% and Tau fluor counter -4%.
For Cc1ccc(C)c(NC(=O)CN2CCCN(Cc3cccc(Cl)c3)S2(=O)=O)c1 the results were Tau fibril FP 8%, Tau fibril ThT -8% and Tau fluor counter -12%.
Screening CCc1cc2c(cc3c(=O)n(CC(=O)N4CCCCC4)nc(CC)n32)s1 returned Tau fibril FP -10%, Tau fibril ThT -10% and Tau fluor counter -8%.
For CN(Cc1ccco1)c1ncnc2ccc(-c3ccc4c(c3)OCO4)cc12 the results were Tau fibril FP -7%, Tau fibril ThT -16%, Sfp PPTase inh 45µM*, Coupling enz -4 and Tau fluor counter -15%.
Screening COc1ccc(CC2=CC(=O)c3ccccc3C2=O)cc1 returned Sfp PPTase inh 25µM* and Coupling enz -20.
Cc1ccc(C)n1-c1sccc1C(=O)O was read as Tau fibril FP inconclusive, Tau fibril ThT 32µM*, Sfp PPTase inh 50µM*, Coupling enz 0 and Tau fluor counter -25%.
For CC1CCN(C(=S)c2ccc([N+](=O)[O-])cc2)CC1 the results were Tau fibril FP -9%, Tau fibril ThT inconclusive, Sfp PPTase inh 45µM*, Coupling enz 5 and Tau fluor counter -11%.
For CCOCCCn1c(SCC(=O)Nc2ccccc2CC)nc2ccccc2c1=O the results were Tau fibril FP -2%, Tau fibril ThT -7% and Tau fluor counter -12%.
`CCOc1ccc2nc(NC(=O)c3ccco3)sc2c1` gave Sfp PPTase inh 6% and Coupling enz -2.
For COc1ccc(NC(=O)c2nc(SCc3ccccc3F)ncc2Cl)cc1 the results were Tau fibril FP inconclusive, Tau fibril ThT 2% and Tau fluor counter -17%.

High-throughput results as filed in PubChem.
